The values that follow come from PubChem BioAssay (NCATS).

Assay [1] can be described thus: Cell Viability - MRC5 (AID 434; calls by dose curve;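 further: potency means the concentration at half of the fitted maximal effect; cells exposed to compound for 40 hours at 37 °C; potency reflects cytotoxicity seen as loss of intracellular ATP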). The following applies: MRC5 lung fibroblast viability, qHTS. In outline:
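ATP luminescence read-out (CellTiter-Glo, 20 min RT) after 40 hr, 37 °C compound exposure of 1500 MRC5 cells/well. Data normalized to DMSO (basal) and 100 uM tamoxifen (100% inhibition); AC50 from standard Hill equation.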

Assay [2] is described as follows: Cell Viability - HUV-EC-C (AID 542).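 Further: cells exposed to compound for 40 hours; nearly all actives have a fitted effect of over 35% in size.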 Further: potency means the concentration at half of the fitted maximal effect. The following applies: HUV-EC-C endothelial cell viability, qHTS; series mostly up to 92.2 µM. A digest of the protocol:
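Cells were seeded at 1000 per well and incubated 5 hr at 37 °C before compound addition. After 40 hr at 37 °C, CellTiter-Glo reagent was added for 20 min and luminescence read. AC50 values came from Hill-equation modelling.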

The nature of assay [3]: Cellular Toxicity (caspase-3) HepG2 (AID 654). Further: potency means the concentration at half of the fitted maximal effect.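 On caspase-3 activation: cells exposed to compound for 16 hours before reading; 0% = DMSO alone and 100% = caspase signal from 100 µM tamoxifen.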 The following applies: HepG2 caspase-3 activation, luminescence; series mostly up to 92.2 µM. In outline: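 Caspase 3/7 activation in HepG2 is measured as rising luminescence after a 16 hr treatment at 37 °C. Values are scaled between DMSO basal and 100 uM tamoxifen, and AC50 is fitted with the Hill equation.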
Assay [4] is described as follows: Cellular Toxicity (caspase-3) HUV-EC-C (AID 656). Further: potency means the concentration at half of the fitted maximal effect. The following applies: HUV-EC-C cells, caspase-3 activation (apoptosis); series mostly up to 92.2 µM. A digest of the protocol: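 Read-out: luminescence proportional to caspase 3/7 activity, measured 20 min after adding Caspase-Glo 3/7 reagent. Cells (HUV-EC-C) had received compound for 16 hr at 37°C. Increases relative to DMSO and 100 uM tamoxifen gave concentration-response AC50 values.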

A short description of assay [5]: Cellular Toxicity (caspase-3) MRC-5 (AID 659). The following applies: MRC-5 cells, luminescence, normalized: DMSO 0%, 10 µM staurosporine 100%; series mostly up to 91.7 µM. In outline: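 MRC-5 fibroblasts, 1500/well; 16 h cpd, 37 °C; Caspase-Glo 3/7, 1 h RT; lumi read. Norm: DMSO = 0%, 10 uM staurosporine = 100%. Hill-fit AC50 from qHTS conc-response.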
A short description of assay [6]: Cellular Toxicity (caspase-3) Renal Proximal Tubule (AID 667).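 Further: cells exposed to compound for 16 hours at 37 °C before detection.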 Further: potency means the concentration at half of the fitted maximal effect. The following applies: renal proximal tubule cells, primary cells freshly taken from rat; Potency: caspase-3 activation; series mostly up to 91.7 µM. In outline:
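In qHTS format, rat primary proximal tubule cells seeded at 1000 per well are exposed to compounds for 16 hours at 37 °C. An increase in Caspase-Glo 3/7 luminescence indicates caspase activation.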

A short description of assay [7]: MultiTox-Fluor Cytotoxicity Assay - LYMP1-003 - Dead Cells (AID 961). Further: nearly all actives have a fitted effect of over 70% in size. Further: potency means the concentration at half of the fitted maximal effect. The following applies: LYMP1-003 lymphoblastoid cells, dead-cell protease fluorescence; series mostly up to 92.2 µM. A digest of the protocol: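 LYMP1-003 human lymphoblastoid cells (2500/well) exposed to compound 16 h at 37 C in complete medium; dead-cell protease read with bis-AAF-R110 fluorescence (Ex/Em 485/520) after 60 min at room temperature. Normalized to DMSO and 15 uM tetraoctylammonium bromide; AC50 from Hill fit.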

A short description of assay [8]: Cell Viability - LYMP1-003 - Assay at 24 hr (AID 963). Further: potency means the concentration at half of the fitted maximal effect. The following applies: LYMP1-003 lymphoblastoid cell viability; series mostly up to 92.2 µM. In outline: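 Cytotoxicity is scored as a concentration-dependent fall in ATP-linked luciferase signal in human lymphoblastoid LYMP1-003 cells treated 24 hr at 37 C in complete culture medium.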
Assay [9] can be described thus: Cell Viability - LYMP1-002 - Assay at 24 hr (AID 993). Further: potency means the concentration at half of the fitted maximal effect. The following applies: LYMP1-002 lymphoblastoid cells viability; series mostly up to 92.2 µM. A digest of the protocol:
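Acute toxicity is measured as concentration-dependent loss of cellular ATP in a human lymphoblastoid line (Coriell LYMP1-002) after 24 h treatment in complete medium. ATP is quantified by luciferase luminescence and AC50 derived by Hill modelling.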

The nature of assay [10]: qHTS Assay for Identification of Small Molecule Inducers of Hypoxia Response (AID 2120; active means well fitted curve in the direction sought with a large enough effect in the signal ratio, with a control signal flat, not every such curve was filed as active; the % refers to the signal ratio; further: 0% is about no effect). The following applies: hypoxia response reporter cells, beta-lactamase ratio readout; series mostly up to 104 µM. A digest of the protocol:
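Cell-based qHTS for reporter induction: hypoxia response element controlled beta-lactamase in ME-180 cells. Compounds incubated 17 h at 37 degrees C; activity from blue/green (460/530 nm) ratio, inducers ranked by AC50.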

Assay [11] deals with Peroxisome proliferator-activated receptor alpha (Homo sapiens) (UniProt Q07869). The assay can be described thus: qHTS assay for small molecule agonists of the peroxisome proliferator-activated receptor alpha (PPARalpha) signaling pathway (AID 651778). Further: % of control where 0% means no effect. The following applies: PathHunter PPARalpha complementation, chemiluminescence, 6 h; max response: hits give high values. In outline: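 Enzyme-fragment complementation assay in which ligand-bound PPARalpha translocates and forms an active enzyme that generates chemiluminescence. Cells were plated overnight, exposed to compound for 6 hr at 37 C, and then given detection reagent for 60 min at room temperature.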
Chain of Peroxisome proliferator-activated receptor alpha (Homo sapiens) (Q07869 whole entry, looked up, the tested form may be a part): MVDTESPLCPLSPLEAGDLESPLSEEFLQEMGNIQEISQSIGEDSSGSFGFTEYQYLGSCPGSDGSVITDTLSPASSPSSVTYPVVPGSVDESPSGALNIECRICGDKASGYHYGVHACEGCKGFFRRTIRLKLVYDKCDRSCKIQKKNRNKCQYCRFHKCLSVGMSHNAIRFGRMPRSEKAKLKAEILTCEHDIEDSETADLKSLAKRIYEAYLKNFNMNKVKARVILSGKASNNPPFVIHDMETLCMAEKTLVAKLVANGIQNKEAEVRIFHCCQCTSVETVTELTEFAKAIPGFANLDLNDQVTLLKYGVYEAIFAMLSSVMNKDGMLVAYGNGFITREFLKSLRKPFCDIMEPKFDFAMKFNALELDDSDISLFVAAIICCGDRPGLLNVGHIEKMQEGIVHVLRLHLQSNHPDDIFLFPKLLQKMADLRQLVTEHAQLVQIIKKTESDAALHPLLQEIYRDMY

The nature of assay [12]: qHTS assay for small molecule agonists of the antioxidant response element (ARE) signaling pathway measured by Nrf2-dependant transcriptional activity - cell viability counter screen (AID 720653; active means well fitted curve in the direction sought with a large enough effect in the repeat runs; an effect the other way counts as inactive or inconclusive; further: on the % scale 0 is the no-effect control and ±100 the full control effect). The following applies: ARE-bla HepG2 viability, CellTiter-Glo ATP luminescence, 16 h; max response: hits give low values. A digest of the protocol: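 ARE-bla HepG2 cells treated with compounds for 16 h at 37C; this counter screen measures viability as intracellular ATP by CellTiter-Glo luminescence after 30 min at room temperature.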

A short description of assay [13]: qHTS assay for cell viability of the p53RE-bla HCT-116 cell line (AID 743292). Further: nearly all actives have a fitted effect of over 55% in size. Further: potency means the concentration at half of the fitted maximal effect. The following applies: p53RE-bla HCT-116 viability, ATP luminescence, 16 h; series mostly up to 95 µM. A digest of the protocol: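 ATP-based luminescence, 16 h compound exposure at 37 C, p53RE-bla HCT-116 cells at 4,000/well.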
The nature of assay [14]: Cellular Toxicity (caspase-3) SK-N-SH (AID 661). The following applies: SK-N-SH caspase-3 activation, qHTS, DMSO as zero, staurosporine as full; series mostly up to 91.7 µM. A digest of the protocol:
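Cells were seeded and incubated 5 hr at 37 °C, dosed with compound over a concentration range for 16 hr, then given Caspase-Glo 3/7 reagent for 1 hr at room temperature before luminescence reading.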

The nature of assay [15]: Cellular Toxicity (caspase-3) Hek293 (AID 664).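 Further: cells exposed to compound for 16 h at 37 °C before readout.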 The following applies: HEK293 caspase-3 activation, DMSO = 0%, 100 µM tamoxifen = 100%; at 92.2 µM (top of the series). In outline: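 qHTS, HEK293 (human embryonic kidney), 16 h cpd exposure in complete medium. Caspase-3/7 activation = luminescence increase; normalized to DMSO/100 uM tamoxifen; Hill-fit AC50.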
Assay [16] is described as follows: Cellular Toxicity (caspase-3) N2a (AID 665).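 Further: compound exposure lasted 16 h at 37 °C before readout.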 The following applies: N2a cells, luminescence, normalized: DMSO 0%, 10 µM staurosporine 100%; series mostly up to 92.2 µM. In outline:
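Caspase-3/7 activation, measured as increased luminescence from aminoluciferin release, is quantified in mouse N2a cells exposed to compounds for 16 h. Values are normalized to DMSO and 10 uM staurosporine, with AC50 derived by Hill modelling.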

Assay [17] in a line: Cellular Toxicity (caspase-3) NIH 3T3 (AID 666).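 Further: caspase signal read after 16 h compound exposure; 0% = DMSO basal and 100% = 100 µM tamoxifen stimulation.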 The following applies: NIH 3T3 caspase-3 activation, apoptosis/toxicity, 0% DMSO, 100% is 100 µM tamoxifen; series mostly up to 92.2 µM. A digest of the protocol:
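Cells were plated at 1000 per well and incubated 5 hr at 37°C, then compound was added for 16 hr. Caspase-Glo 3/7 reagent followed for 20 min at room temperature before luminescence was read.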

Assay [18] is described as follows: MultiTox-Fluor Cytotoxicity Assay - LYMP1-001 - Dead Cells (AID 946).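 Further: 0% = DMSO and 100% = tetraoctylammonium bromide.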 The following applies: LYMP1-001 lymphoblastoid cells, dead-cell protease fluorescence; series mostly up to 92.2 µM. A digest of the protocol:
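LYMP1-001 lymphoblastoid cells (2500/well) treated 16 h at 37 C. Dead-cell protease cleavage of bis-AAF-R110 read at Ex/Em 485/520. Normalized to DMSO and 15 uM tetraoctylammonium bromide; AC50 from Hill fits.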

Assay [19] can be described thus: MultiTox-Fluor Cytotoxicity Assay - LYMP1-003 - Live Cells (AID 962).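 Further: 0% = DMSO only and full loss = 92 µM tetraoctylammonium bromide; cytotoxic hits lower the live-cell protease signal.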 The following applies: LYMP1-003 lymphoblastoid cells, MultiTox-Fluor live-cell protease fluorescence; series mostly up to 92.2 µM. A digest of the protocol:
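Acute cytotoxicity is scored as a drop in live-cell protease activity in human lymphoblastoid LYMP1-003 cells after 16 hr compound exposure at 37 C. AC50 values come from Hill-equation modelling of concentration-response data.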

The nature of assay [20]: qHTS assay for cell viability of HEK293 cells (AID 743288). Further: on the % scale 0 is the no-effect control and ±100 the full control effect; nearly all actives have a fitted effect of over 50% in size. The following applies: ATP luminescence (CellTiter-Glo), 18 h; max response: hits give low values. A digest of the protocol: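 Quantitative high-throughput screen: compounds were pinned onto parental HEK293 cells (2,000 per well) after a minimum 5 h settling at 37 C, incubated 18 h at 37 C, and intracellular ATP measured by luciferase luminescence.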

Structures are written as SMILES. Values without a mark were called inactive. Inconclusive results are not listed. Active and inactive are the calls of the source. Unless noted, the call rests on the fitted dose curve; in most records, active means well fitted curve in the direction sought with a large enough effect; inconclusive means small, poorly fitted or top-dose-only effect, or another doubt; inactive means no such curve, though single readings can be large; an effect the other way counts as inactive or inconclusive.

For the compound `CC1=C(/C=C/C(C)=C/C=C/C(C)=C/C=O)C(C)(C)CCC1`, the Potency in [1] is 33.4 µM (active); in assay [2], 31.6 µM (active); in assay [3], 63.1 µM (active); in [4] it was 39.8 µM (active); in [6], 31.6 µM (active); in assay [7] it was 50.1 µM (active). In addition, the Potency in [8], in assay [9] and in [13] was 50.1 µM (active) each time. Besides, in assay [5], the compound was classed as inactive. Besides, the Potency result in assay [10] was “inactive”. Besides, the max response in assay [11] is -2.8%; in assay [12], 2.27%.

Consider `CC/C=C/C/C=C/C/C=C/CCCCCCCC(=O)OCC`, for which the Potency was greater than 92 µM in assay [1] and 50.1 µM (active) in assay [7]. Also, the Potency entry in assay [2], in assay [3], in assay [4], in [6], in assay [18] and in assay [19] was “inactive” throughout. Moreover, the Potency entry in [8], in assay [10] and in assay [13] was “inactive” throughout. Moreover, the outcome in [5], in assay [14], in assay [16] and in [17] was inactive. Further, in assay [15], the caspase-3 activation was 7.96%. Moreover, the max response in assay [11] is 19.5%; in [12] it was -18.4%.

Regarding `O=C(O)/C=C/c1ccc(/C=C/C(=O)O)cc1`, in assay [1], the Potency was greater than 92 µM. Further, the Potency entry in assay [2], in assay [3], in assay [4], in [6], in assay [18] and in assay [7] was “inactive” each time. Also, the Potency entry in assay [19], in assay [8], in assay [9], in [10] and in assay [13] was “inactive” in each case. Further, the compound was classed as inactive in assay [5], in [14] and in assay [16]. Also, the caspase-3 activation in [15] was -11.2%. For the same compound, the max response is -4.38% in [11], -1.74% in assay [12] and -14.7% in assay [20].

On to `S=C(NC1CCCCC1)NC1CCCCC1`, for which the Potency in assay [1] was greater than 92 µM. In addition, the Potency result in assay [2], in assay [3], in [4], in assay [6], in [18] and in assay [7] was “inactive” in each case. Besides, the Potency entry in assay [19], in assay [8], in assay [9], in assay [10] and in assay [13] was “inactive” in each case. The compound was classed as inactive in assay [5], in assay [14], in assay [16] and in assay [17]. Further, in assay [15], the caspase-3 activation is 3.5%. In addition, the max response was 1.4% in assay [11], -8.66% in assay [12] and -15.2% in assay [20].
